# Compound activity deposited in PubChem BioAssay by National Center for Advancing Translational Sciences (NCATS).
# G9a block = inhibitors of human histone lysine methyltransferase G9a. G9a H3K9 monomethylation, AlphaScreen, 2 h. Potency, µM (doses to about 102 µM), inactives show top-dose activity, negative = inhibition, actives largely listed as inhibitors. hit rate 8.8% among 350,000. AID 504332; also: potency is read from the fitted curve at half-maximal effect; % is scaled to controls: 0 for no effect and ±100 for the full control effect; nearly all actives have a fitted effect of over 75% in size
#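 Signal arises when biotinylated H3K9 peptide, once monomethylated, bridges streptavidin donor and antibody-captured acceptor beads. Enzyme at 20 nM was preincubated 15 min with test compounds; peptide 500 nM and SAM 20 uM then reacted for 2 h.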
# JMJD2A Tudor inh = blocks the human JMJD2A Tudor domain. hit rate 4.4% among 390,000. Potency, µM (titrated, usually from 114 µM), inactives show top-dose activity change, negative = inhibition, usual class: inhibitors. AlphaScreen JMJD2A-Tudor / H3K4me3 peptide binding. AID 504339; also: potency is read from the fitted curve at half-maximal effect; % is scaled to controls: 0 for no effect and ±100 for the full control effect; nearly all actives have a fitted effect of over 50% in size
# BAZ2B block = BAZ2B (human) inhibition | Q9UIF8 | AlphaScreen BAZ2B-H3K14Ac peptide displacement | Potency, µM (top dose mostly 114 µM), for the others: at the top dose activity change, negative = inhibition, usual class: inhibitors | hit rate 4.4% among 360,000 | AID 504333; also: potency is read from the fitted curve at half-maximal effect; % is scaled to controls: 0 for no effect and ±100 for the full control effect; nearly all actives have a fitted effect of over 60% in size
#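 Complex of BAZ2B and biotin-H3K14Ac (50 nM apiece) forms over 30 min at RT, then faces library compounds up to 110 uM for another 30 min; AlphaScreen beads added, 20 min dark incubation, luminescence read.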
# PI5P4K alpha inh = PI5P4K alpha (human) kinase inhibition; P48426; PI5P4Kalpha enzyme, ADP-Glo luminescence, 60 min; active compounds read low; max response, %; hit rate 1.2% among 330,000; active = max response of -50% or lower; inconclusive = between -30% and -50%; inactive = -30% or higher; also: value at the top dose of about 77 µM; % is scaled to controls: 0 for no effect and ±100 for the full control effect
# Target sequence (P48426 whole entry, looked up): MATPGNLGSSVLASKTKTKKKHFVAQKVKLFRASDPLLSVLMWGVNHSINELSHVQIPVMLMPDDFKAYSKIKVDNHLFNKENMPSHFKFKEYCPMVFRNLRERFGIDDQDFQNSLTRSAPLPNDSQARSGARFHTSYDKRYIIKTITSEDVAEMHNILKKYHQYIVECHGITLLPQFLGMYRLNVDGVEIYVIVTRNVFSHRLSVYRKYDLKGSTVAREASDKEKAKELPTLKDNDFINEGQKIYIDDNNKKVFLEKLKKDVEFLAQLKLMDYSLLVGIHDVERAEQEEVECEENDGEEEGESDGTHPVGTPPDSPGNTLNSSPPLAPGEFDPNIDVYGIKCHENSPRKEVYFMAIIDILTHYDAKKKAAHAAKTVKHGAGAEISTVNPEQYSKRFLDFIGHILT
#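 Single end-point luminescence (ADP-Glo) quantified ADP from PI5P4Kalpha turnover; ATP 5 microM final, 1 h at RT, 0.1% CHAPS and 0.28 mM EGTA in HEPES pH 7.4.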
# HP1b chromo inh = HP1-beta chromodomain-methylated histone interaction inhibition. AID 540317. Potency, µM (doses to about 114 µM), for the others: at the top dose activity change, negative = inhibition, most hits filed as inhibitors. AlphaScreen HP1-beta / biotin-H3K9me3 peptide binding. P83916. hit rate 0.56% among 390,000; also: potency is read from the fitted curve at half-maximal effect; nearly all actives have a fitted effect of over 70% in size
#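 Compound inhibition of the preformed complex between 50 nM HP1-beta and 50 nM biotinylated H3K9me3 peptide was read by AlphaScreen. Buffer was PBS pH 7.4 with 0.01% Tween-20. Incubations ran 30 min at room temperature, with 10 ug/mL donor/acceptor beads.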
# L3MBTL1 inh = inhibitors of human L3MBTL1; Q9Y468; AlphaScreen L3MBTL1–H3K9me1 peptide binding; Potency, µM (series often up to 57.1 µM), for inactives: at the top dose activity, negative = inhibition, actives largely listed as inhibitors; hit rate 0.66% among 230,000; AID 485360; also: potency is read from the fitted curve at half-maximal effect; % is scaled to controls: 0 for no effect and ±100 for the full control effect; nearly all actives have a fitted effect of over 60% in size
#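 L3MBTL1 50 nM + b-AHA-H3(1-15)K9me1 75 nM, 30 min RT; compound added, 30 min RT; streptavidin donor/Ni-chelate acceptor beads 10 ug/mL each final, 30 min RT dark; AlphaScreen read.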
# Numbers without * were called inactive; ? = inconclusive; nt = no result given; [ ] = dose if it differs, or a comment. Sampled rows, rich in hits. Any-hit rate of the full collection: about 11%. Unless noted, calls follow the shape of the dose curve; as a rule, active = well fitted inhibition curve with a large enough effect; inconclusive = small, poorly fitted or top-dose-only effect; inactive = no such curve, though single readings can be large or run the other way.
SMILES,G9a block,JMJD2A Tudor inh,BAZ2B block,PI5P4K alpha inh,HP1b chromo inh,L3MBTL1 inh
O=C(NCc1ccccc1)c1ccc2c(c1)N(Cc1ccccc1F)C(=O)c1ccccc1S2=O (centres undefined),1%[59 µM],-4%,-14%,nt,31%,nt
O=C(/C(=C/O)N=Nc1ccccc1)c1cccs1,35µM*,-17%[11.4 µM],22µM*,-12,45µM*,-25%
COc1ccc2[nH]c(C)c(CCNC(=S)Nc3cc(C)ccc3C)c2c1,14%,-21%,2%,-5,32%,-2%
O=C(COc1ccc(F)cc1Cl)Nc1ccc(N2CCOCC2)cc1N1CCOCC1,35µM*,-28%,-10%,10,-4%,-10%
COc1cc(/C=C2/C(=O)NN(c3ccc(F)cc3)C2=O)cc(Cl)c1O,28µM*,32µM*,32µM*,?,?,nt
Cc1nc(CCNC(=O)CC2C(=O)NCCN2Cc2ccccc2F)sc1C (centres undefined),45µM*,1%,-14%,2,-3%,-3%
CCOc1ccc(CNC(=O)c2cnc3sc(N(CC)CC)nn3c2=O)cc1OC,7%[59 µM],-19%,-11%,nt,-26%,nt
CCCCCn1c(-c2ccco2)nc2nc3ccccc3nc21,-4%[59 µM],5%,1%,-1,44%,?
O=C(NN=Cc1c[nH]c2ccccc12)NN=Cc1c[nH]c2ccccc12,nt,nt,nt,-89*,nt,nt
CCOC(=O)c1ccccc1NC(=O)c1ccc2c(SCC(=O)O)c3c(nc2c1)CCCC3,?,-30%,50µM*,-11,6%[57 µM],nt
COc1ccc(CN2C(=O)c3cccnc3C2Nc2cc(Cl)c(OC)cc2OC)cc1 (centres undefined),45µM*,35µM*,50µM*,nt,?,?
CC1(C)O[C@H]2[C@@H](O1)[C@@H](C(=O)Nc1cc(F)ccc1F)O[C@@H]1OC(C)(C)O[C@@H]12,0%[59 µM],-9%,4%,nt,20%,nt
CCOC(=O)c1c(C)oc2nc(C)nc(NCCCN3CCN(c4ccc(F)cc4)CC3)c12,?,?,?,nt,-11%,nt
Cc1ccc(CN2CC(C(=O)NCCCn3nc(C)cc3C)CC2=O)cc1 (centres undefined),nt,-6%,nt,6,22%,nt
CN1CCN(C(=O)c2ccc(C(F)(F)F)cc2)CC1,?,0%,?,1,42%,0%[11.4 µM]
Clc1ccc(CSc2nnc([C@@H]3CCCN3)o2)cc1Cl,?,-16%,?,-1,61%,-4%
Cc1c(C(=O)NCc2cccnc2)sc2nc(-c3ccc(F)cc3)cn12,45µM*,-11%,-38%,-2,54%,0%
CCOC(=O)c1c(NC(=O)CSc2nncs2)sc(C)c1C,10µM*,-13%,?,-6,14%,2%
CC(C)(C)OC(=O)CNC(=O)c1nc[nH]c1C(=O)N1CCNCC1,22%[2.33 µM],?,79µM*,-2,35%,7%
O=[N+]([O-])c1cccc(CN(CCO)Cc2ccccc2)c1,nt,-23%,-6%,nt,4%,9%
Cc1cn2c(=O)cc(COC(=O)c3cccc(NC(=O)c4ccc(C(C)(C)C)cc4)c3)nc2s1,8%[59 µM],-14%,-2%,nt,11%,nt
O=C(Cn1c(=O)nc(-c2ccccc2)c2cc(Cl)ccc21)NCCc1ccccc1,4%[12.7 µM],0%,-4%,nt,33%,nt
O=C(O)Cc1sc(N/N=C\c2ccccc2)nc1-c1ccccc1,3.2µM*,?,?,?,-23%,-13%
O=C(O)[C@H](CC(=O)N1C[C@H]2CCCC[C@H]2C1)Cc1ccccc1,5%[12.7 µM],nt,nt,nt,nt,nt
COc1cc2cc(C(c3nnnn3C3CCCC3)N3CCc4ccccc43)c(=O)[nH]c2cc1OC (centres undefined),45µM*,-11%,-11%,0,26%,-1%
Cc1nc2nc(NC(=O)c3ccc(C(C)(C)C)cc3)[nH]n2c(=O)c1C,-3%[59 µM],-19%,-5%,nt,-12%,nt
CCCSCCCNC(=O)c1sc2nc(C)cc(C)c2c1-n1cccc1,-6%[59 µM],-24%,?,nt,14%,nt
